DT40 TDP1 no CPT: qHTS for Inhibitors of human tyrosyl-DNA phosphodiesterase 1 (TDP1): qHTS in cells in absence of CPT; Potency, µM (titrated, usually from 46.2 µM), for inactives: at the highest dose activity change, negative = growth inhibition, actives largely listed as inhibitors; DT40 Tdp1-/- hTDP1 cells, no CPT, ATP luminescence, 48 h; 420,000 tested, 15% active; AID 686978, 2013; note: potency is the fitted concentration of half-maximal effect; nearly all actives have a fitted effect of over 55% in size
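Stably hTDP1-transfected Tdp1-null chicken DT40 cells were treated with library compounds minus camptothecin and grown for at least 48 hr at 37 °C, after which cellular ATP was quantified by luminescence.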
HT1080 IDH1KD tx: qHTS for induction of synthetic lethality in tumor cells producing 2HG: qHTS for the HT-1080-IDH1KD cell line. 360,000 tested, 2% active. HT-1080 IDH1 knockdown viability, ATP luminescence, 48 h. Potency, µM (doses to about 46.1 µM), without a hit: at the top dose activity, negative = toxicity, usual class: cytotoxic. AID 686971, 2013;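 note: potency is the fitted concentration of half-maximal effect; 0% = DMSO wells and -100% = cell-free medium wells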
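Knockdown cells (IDH1KD HT-1080) received compounds 2 h after plating at 750 cells/well and were kept 48 h at 37 °C in 5% FBS RPMI. A CellTiter-Glo luminescence read gave % activity for curve fitting.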
HT1080-NT tox: qHTS for induction of synthetic lethality in tumor cells producing 2HG: qHTS for the HT-1080-NT fibrosarcoma cell line; HT-1080-NT fibrosarcoma viability, CellTiter-Glo ATP luminescence, 48 h; Potency, µM (highest dose often 46.1 µM), for inactives: at the highest dose activity, negative = less viability, hits mostly cytotoxic; 360,000 tested, 1.6% active; AID 686970, 2013;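 note: NT is the 2HG producing partner of a matched IDH1 knockdown line; potency is the fitted concentration of half-maximal effect; 0% = DMSO-treated cells and -100% = media-only wells without cells; nearly all actives have a fitted effect of over 55% in size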
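A 48-hour cytotoxicity screen used HT-1080-NT cells plated 2 hours before compound delivery. ATP-based CellTiter-Glo luminescence measured viability, normalized to DMSO and no-cell controls.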
DT40 TDP1 CPT: qHTS for Inhibitors of human tyrosyl-DNA phosphodiesterase 1 (TDP1): qHTS in cells in presence of CPT; chicken DT40 Tdp1-/-;hTDP1 cells + 20 nM CPT, ATP luminescence, 48 h; 420,000 tested, 12% active; Potency, µM (series often up to 46.2 µM), for inactives: at the top dose activity change, negative = growth inhibition, most hits filed as inhibitors; note: potency is the fitted concentration of half-maximal effect; nearly all actives have a fitted effect of over 55% in size
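Chicken DT40 Tdp1-/- cells stably complemented with human TDP1 were seeded at 400 cells/well in medium containing 20 nM camptothecin, exposed to pin-transferred compounds, and grown at 37 °C for at least 48 hr. Viability was read as ATP luminescence.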
12-LOX inh: Primary qHTS assay for inhibitors of human arachidonate 12S-lipoxygenase (ALOX12): Round 2; Polyunsaturated fatty acid lipoxygenase ALOX12 (Homo sapiens), P18054; purified 12hLO, xylenol orange hydroperoxide absorbance; Potency, µM (highest dose often 108 µM), for the others: at the highest dose activity change, negative = inhibition, hits mostly inhibitors; 580,000 tested, 1.1% active; note: potency is the fitted concentration of half-maximal effect
Target sequence (P18054 whole entry, looked up): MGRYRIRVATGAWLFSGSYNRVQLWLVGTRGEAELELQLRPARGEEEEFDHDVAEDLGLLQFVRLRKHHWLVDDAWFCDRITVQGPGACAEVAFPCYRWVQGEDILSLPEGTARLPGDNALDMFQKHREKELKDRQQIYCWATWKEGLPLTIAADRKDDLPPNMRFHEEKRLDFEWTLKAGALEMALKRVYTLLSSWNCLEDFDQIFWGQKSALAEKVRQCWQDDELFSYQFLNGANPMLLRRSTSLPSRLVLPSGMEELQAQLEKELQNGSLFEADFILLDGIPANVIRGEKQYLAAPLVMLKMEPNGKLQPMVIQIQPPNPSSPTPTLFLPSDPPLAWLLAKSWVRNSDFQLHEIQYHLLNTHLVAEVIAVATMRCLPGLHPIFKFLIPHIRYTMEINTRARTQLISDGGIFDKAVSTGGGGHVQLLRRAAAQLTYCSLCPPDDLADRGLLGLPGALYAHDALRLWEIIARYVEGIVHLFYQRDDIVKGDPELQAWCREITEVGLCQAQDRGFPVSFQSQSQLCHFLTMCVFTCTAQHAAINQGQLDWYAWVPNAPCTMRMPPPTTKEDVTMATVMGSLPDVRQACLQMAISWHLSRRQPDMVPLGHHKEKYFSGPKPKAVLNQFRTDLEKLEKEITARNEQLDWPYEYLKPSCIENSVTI
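Purified human 12hLO at 150 nM in 25 mM Hepes, 0.01% Triton X-100, pH 7.0, preincubated 15 min at room temperature with compound. Reaction started with 40 uM arachidonic acid, 30 min at room temperature. Hydroperoxide measured by Fe-xylenol orange, 573/405 nm absorbance ratio.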
IL-1B inflam inh: qHTS for Inhibitors of Inflammasome Signaling: IL-1-beta AlphaLISA Primary Screen; THP-1 LPS/ATP IL-1B secretion, AlphaLISA, 16 h; stronger effect = lower value; activity change, % at 57.5 µM; 360,000 tested, 4.7% active; AID 743279, 2014; in the data active = activity change below about -50%; inconclusive = mostly about -30% to -49%
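THP-1 cells pretreated 1 hr with compounds (up to 57.5 uM final), then stimulated with LPS (250 ng/mL final) plus ATP (1.25 mM final); secreted IL-1B measured by AlphaLISA after 16 hr, decreased signal indicating inhibition.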
* marks the source's active call; other numbers are inactive results. Many of the other results were omitted from the sample, so hits are more common in it than they were. Unless noted, calls come from the whole dose curve; as a rule, active = well fitted curve in the direction sought with a large enough effect; inconclusive = small, poorly fitted or top-dose-only effect, or another doubt; inactive = no such curve, though single readings can be large; an effect the other way counts as inactive or inconclusive. Unless noted, % is set by controls: 0 for no effect and ±100 for the full control effect.

`COc1cc(/C=N/NC(=O)c2nnn(-c3nonc3N)c2C(C)C)ccc1OCc1ccc(F)cc1` gave DT40 TDP1 no CPT 21µM*, HT1080 IDH1KD tx 12µM*, HT1080-NT tox inconclusive, DT40 TDP1 CPT inconclusive, 12-LOX inh -3% and IL-1B inflam inh inconclusive.
`CCCNC(=O)c1cc2n(n1)CCCN(Cc1ccc(C)cc1)C2=O` gave DT40 TDP1 no CPT -12%, DT40 TDP1 CPT -17% and 12-LOX inh -20%.
CN(N=O)c1ccc(/C=C/c2ccnc3ccccc23)cc1 was read as DT40 TDP1 no CPT 5.6µM* and DT40 TDP1 CPT 7.9µM*.
COc1ccc2cc(CN3CCC(N(C)C)C3)c(-c3cccc(C)c3)nc2c1 (configuration not stated) was read as 12-LOX inh 32%.
Screening Cc1ccc(CNc2nc3ccccc3nc2NS(=O)(=O)c2ccccc2)cc1 returned 12-LOX inh 10%.
For CCc1ccc(-n2c(CCC(=O)O)ccc2-c2cccs2)cc1 the results were DT40 TDP1 no CPT -25%, DT40 TDP1 CPT -22% and 12-LOX inh inconclusive.
Screening [O-]/[N+](=C/c1ccc(F)cc1)c1ccc(Cl)cc1 returned DT40 TDP1 no CPT 9.2µM*, HT1080 IDH1KD tx 3%, HT1080-NT tox 2%, DT40 TDP1 CPT 16µM* and IL-1B inflam inh 7.
For Cc1cc(N2CCN(c3ccccc3)CC2)nc(-c2ccccc2O)n1 the results were DT40 TDP1 no CPT inconclusive, HT1080 IDH1KD tx -4%, HT1080-NT tox 0%, DT40 TDP1 CPT inconclusive, 12-LOX inh 9% and IL-1B inflam inh 8.
Screening O=C(CNc1cccc2ccccc12)c1ccc([N+](=O)[O-])cc1 returned DT40 TDP1 no CPT 13µM*, HT1080 IDH1KD tx 4%, HT1080-NT tox 4%, DT40 TDP1 CPT 15µM*, 12-LOX inh -17% and IL-1B inflam inh -5.
COc1ccc2cnn(CC(=O)Nc3cccc4ccccc34)c(=O)c2c1OC was read as 12-LOX inh -4%.
Screening Cc1ccc(Nc2cc(C(=O)N3CCOCC3)c3ccccc3n2)cc1C returned 12-LOX inh 4%.
For Cc1cc(C)nc(Sc2ncnc3c2oc2ccccc23)n1 the results were DT40 TDP1 no CPT 23µM*, HT1080 IDH1KD tx 1%, HT1080-NT tox 6%, DT40 TDP1 CPT inconclusive, 12-LOX inh -17% and IL-1B inflam inh -18.
Screening CC(C(=O)NCCC1=CCCCC1)c1ccc([N+](=O)[O-])cc1 (configuration not stated) returned DT40 TDP1 no CPT 16µM*, HT1080 IDH1KD tx -2%, HT1080-NT tox -5%, DT40 TDP1 CPT inconclusive, 12-LOX inh -15% and IL-1B inflam inh 4.
`CN(c1ccccc1)S(=O)(=O)c1cccc(C(=O)NCc2ccccc2CN2CCCC2)c1` gave DT40 TDP1 no CPT inconclusive, HT1080 IDH1KD tx inconclusive, HT1080-NT tox inconclusive, DT40 TDP1 CPT inconclusive, 12-LOX inh -13% and IL-1B inflam inh -7.

High-throughput results deposited in PubChem by National Center for Advancing Translational Sciences (NCATS).
